Results on 34 sequences are retold here after the supplement of paper PMC10681739.

For the assay, the target named is T1, ETS1 (UniProt P14921).
T1 sequence: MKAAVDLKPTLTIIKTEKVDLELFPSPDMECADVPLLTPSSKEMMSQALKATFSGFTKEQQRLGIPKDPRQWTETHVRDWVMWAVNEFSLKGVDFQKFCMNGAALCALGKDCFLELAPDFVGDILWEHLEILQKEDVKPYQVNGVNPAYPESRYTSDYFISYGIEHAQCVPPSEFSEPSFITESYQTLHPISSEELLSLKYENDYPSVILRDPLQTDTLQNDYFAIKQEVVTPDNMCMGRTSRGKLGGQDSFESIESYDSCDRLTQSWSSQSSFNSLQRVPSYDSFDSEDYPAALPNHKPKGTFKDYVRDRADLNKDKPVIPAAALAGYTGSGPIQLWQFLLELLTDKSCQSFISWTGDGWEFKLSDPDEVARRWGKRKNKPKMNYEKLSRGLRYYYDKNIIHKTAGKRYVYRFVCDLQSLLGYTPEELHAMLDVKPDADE
Description: TF binding intensity (PBM fluorescence), negative control probe (arbitrary fluorescence units); higher = stronger binding. As for the experimental part: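 gcPBM negative-control 36-bp genomic probes lacking TF binding sites. Each was incubated with recombinant human ETS1 or RUNX1 alone and detected by antibody fluorescence. Values are medians over replicate spots (4 spots for the ETS1-RUNX1 arrays, 3 for the ETS1-ETS1 array). The probes sit in constant array flanks that are not printed.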
“AGTTATTCTAGCTCAAACCAAGTTATTTTTCACTTT (protein concentration 10 nM)” had a TF binding intensity of 108. “CTGAAATTAACCCAAAGGTTGTGTGTGGACCTCCCT (protein concentration 10 nM)” displayed a TF binding intensity of 109. “TCTTGTATTTTCCTAAAGATTTGTGTGCTGTTTCTC (protein concentration 10 nM)” displayed a TF binding intensity of 100.

As for “ACTGCTTTTTCACACAGCATCTTAATTGGCCTGTTT (protein concentration 10 nM)”, the TF binding intensity was 118. Take “GGTATCGAGCTCGGGGGACTGGGCTGCGGGGGACGT (protein concentration 10 nM)”: the TF binding intensity was found to be 264. As to “ACTTAGGTCTCTGTTACCACCATGAAACAATTTAGT (protein concentration 1 nM)”, the TF binding intensity stood at 545.

Turning to “TTCATAACGTTATACACCACAATGCTAAAAAAATGA (protein concentration 1 nM)”, the TF binding intensity is 672.

For the sequence “TGATTTCTTAAGCCAACCTCAAAAAAAAAAAAAGAG (protein concentration 1 nM)”, the TF binding intensity was determined as 596. In the case of “TGGACTATATCAAGTGTGAACGATCATACTTGTTAT (protein concentration 10 nM)”, the TF binding intensity worked out at 124.

Take “GTGTCTGCCTCATTGGCGAAGGCCAGCCTCTGAGCC (protein concentration 10 nM)”: the TF binding intensity was found to be 140. In the case of “CACCTCCTAAACAAAGCCGCATAGGTGATGGTGATG (protein concentration 1 nM)” it was 463. On to “CATGAAGAATATAGCATTGTTTTGTATATGTTTTAA (protein concentration 10 nM)”, for which the TF binding intensity worked out at 131.

Regarding “CCTGCCTCATTTGCTCACGGGCTCCCTCCCTCAAGG (protein concentration 10 nM)”, the TF binding intensity was determined as 113.

The sequence “GCCTTGCCTTGGTCATGTTTGACTCTGCCTTCAACT (protein concentration 10 nM)” registered a TF binding intensity of 146. “TCCTCACGAATCTCTCTACTTCTGTTCTTGCCCATC (protein concentration 10 nM)” yielded a TF binding intensity of 135. Then “GACATTTCGAGTAAGTGCGGTATACCAGTTAAAAAT (protein concentration 1 nM)”, with 479. Turning to “ACTGGCTAAGGTCTCTCCTGACCTGATTCCATTCTT (protein concentration 10 nM)”, the TF binding intensity worked out at 97.3.

For the sequence “TTGGGACCAATTTGACCCACAAACCCTGAAAAAGAG (protein concentration 1 nM)”, the TF binding intensity amounted to 497.

Regarding “AGGCCTGTAGCATTTAGCTGGCCTCTGAGGAATAAC (protein concentration 10 nM)”, the TF binding intensity is 101.

Turning to “GTTTCTTATAAGCAGAAACACTAACAAAGGACAGCG (protein concentration 10 nM)”, the TF binding intensity was determined as 146. With “AACTGTGACGTTACATTGCAAGGGCATGAATACAGG (protein concentration 10 nM)”, the TF binding intensity came to 131. On to “ATTCCAATCCTATGTGCTTTAAAGCTTCTAGACATT (protein concentration 10 nM)”, for which the TF binding intensity worked out at 119.

The sequence “CAGGTGGATGACTCAGCTGGAGAACAAAGTGGCTTC (protein concentration 10 nM)” displayed a TF binding intensity of 122. The sequence “TTGTGTTCTTATCAAATTATTAAGATTTTAGGTGAG (protein concentration 10 nM)” yielded a TF binding intensity of 133. In turn, “ATGGATAAGAATGTCTGTGGGTAGCTGTCTCCTCTT (protein concentration 1 nM)” came in with a TF binding intensity of 444. For the sequence “TAGTCCTGGAAAGGTCATGTCAACCCTCCTGCATAT (protein concentration 10 nM)”, the TF binding intensity stood at 115. In the case of “ACTTTCTATGAGGCTGCCACTCCTGGTACCACACAT (protein concentration 10 nM)” it was 133.

Turning to “CCCCTCCAGACTCCCCTGACCCAGGGTGGAGGACAT (protein concentration 10 nM)”, the TF binding intensity is 161. In the case of “CTTATTATTAATGGTCATTAGCCACAGTCACCACCA (protein concentration 10 nM)” it was 137; in that of “TTAACCTCTAGAAAAAGTAAATATTCAGCAATAGGA (protein concentration 10 nM)”, 103. In turn, “TATTTTCCAAAAGTGGCCACAACAACATCTGCCAAC (protein concentration 1 nM)” registered a TF binding intensity of 442. Sequence “CCCCTGTGCAACCTTTCATTCCCTAAGCCACTTTTC (protein concentration 10 nM)” displayed a TF binding intensity of 139. Sequence “TCAGCCTGAGAGCTATGTGGGTGAATAAAAATAAAA (protein concentration 1 nM)” displayed a TF binding intensity of 499. In turn, “GTGAAACCAGGGCACAGGTAGAAATCCCTAGAGCAG (protein concentration 10 nM)” had a TF binding intensity of 138.
